Screening results deposited in PubChem by several laboratories.
ADAM17 inh = inhibits human ADAM17 | inhibition, % at 6.95 µM | actives 0.83% (n = 370,000) | P78536 | AID 720648 | recombinant ADAM17, EDANS/DABCYL FRET peptide cleavage;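 active = inhibition above the mean of compounds lying between control limits plus 3 SD, set per campaign, cut at about 8.5% in these data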
rRNA inh HTS = selective bacterial rRNA inhibition in E. coli | GFP signal change (wild-type ribosome), % (test concentration not listed) | AID 720706 | actives 1.6% (n = 350,000) | E. coli WT GFP vs humanized-ribosome RFP mutants, fluorescence, 24 h; stronger effect = lower value; DMSO median 0, no signal -100;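 active = significant combined selectivity score with lowered wild-type GFP, culture density cut under 30%, mutant RFP and density less affected; inactive = any of these conditions unmet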
FGF22 binding = binders of recombinant human FGF22 by thermal shift; SYPRO orange fluorescence; percent of sucrose octasulfate shift, DMSO zero; Q9HCT0; AID 651658; actives 1.5% (n = 340,000); activity (Tm shift, normalised), % at 9.99 µM;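 active = mean Tm shift, scaled 0 neutral to 100 positive control, at about 1.3% or above, every replicate too, limit read from the data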
Target sequence (Q9HCT0 whole entry, looked up): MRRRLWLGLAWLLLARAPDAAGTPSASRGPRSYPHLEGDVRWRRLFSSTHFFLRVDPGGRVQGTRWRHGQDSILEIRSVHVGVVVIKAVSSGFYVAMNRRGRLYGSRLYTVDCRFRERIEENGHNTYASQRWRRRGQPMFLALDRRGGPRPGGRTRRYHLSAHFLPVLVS
ADAM10 inh = inhibitors of human ADAM10 | recombinant ADAM10, EDANS/DABCYL FRET peptide cleavage, 3 h | inhibition, % at 7 µM | actives 0.62% (n = 370,000) | AID 720582;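 active = inhibition above a per-campaign cutoff equal to the mean of compounds falling between control-based bounds plus 3 SD, cut at about 20% in these data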
proKLK7 act = activators of human kallikrein-7 zymogen; P49862; purified proKLK7, EDANS-DABCYL substrate fluorescence; 100% is mature enzyme control, 0% vehicle; activation, % at 7 µM; actives 0.9% (n = 370,000); AID 652039;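 active = activation above the mean of all tested compounds plus 3 SD, computed per campaign excluding outliers beyond control limits, cut at about 13% in these data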
Target sequence (P49862 whole entry, looked up): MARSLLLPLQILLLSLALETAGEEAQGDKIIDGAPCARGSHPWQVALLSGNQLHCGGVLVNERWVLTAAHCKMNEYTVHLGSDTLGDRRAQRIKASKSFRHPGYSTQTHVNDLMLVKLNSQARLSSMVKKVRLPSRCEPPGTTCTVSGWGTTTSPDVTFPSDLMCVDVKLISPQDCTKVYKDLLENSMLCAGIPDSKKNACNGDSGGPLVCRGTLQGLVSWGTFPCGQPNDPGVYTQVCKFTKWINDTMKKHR
Numbers stand for hits; ! = not confirmed by another sample. Sampled rows, rich in hits. Any-hit rate of the full collection: about 3.8%.

Results for COc1ccc(Nc2nc(N)c([N+](=O)[O-])c(N3CCOCC3)n2)cc1 ?
ADAM17 inh: inactive; rRNA inh HTS: -27.8; FGF22 binding: inactive; ADAM10 inh: inactive; proKLK7 act: inactive

Results for Cn1c(=O)c2cc(NC(=O)NCc3ccc(F)cc3)ccc2n1C/C=C/c1ccccc1 ?
ADAM17 inh: inactive; rRNA inh HTS: inactive; FGF22 binding: inactive; ADAM10 inh: inactive; proKLK7 act: inactive

Results for O=C(NCCCN1CCCC1=O)c1ccccc1OCc1ccc(Cl)cc1Cl ?
ADAM17 inh: inactive; rRNA inh HTS: -31; FGF22 binding: inactive; ADAM10 inh: inactive; proKLK7 act: inactive

What do the screens show for `O=C(C[C@H]1CC[C@H]2[C@@H](COC[C@H](O)CN2Cc2ccc(Oc3ccccc3)cc2)O1)N1CCCCC1`?
rRNA inh HTS: inactive; FGF22 binding: inactive

How did CCCCC(=O)Nc1cccc(-c2cn3ccccc3n2)c1 do in these assays?
ADAM17 inh: inactive; rRNA inh HTS: inactive; FGF22 binding: inactive; ADAM10 inh: inactive; proKLK7 act: inactive

How did COc1ccccc1OCCn1cc(/C=N/NC(=O)c2ccncc2)c2ccccc21 do in these assays?
ADAM17 inh: inactive; rRNA inh HTS: -28; FGF22 binding: inactive; ADAM10 inh: inactive; proKLK7 act: inactive

Results for COC(=O)C[C@@H]1C[C@@H]2c3cc(NC(=O)c4cccnc4)ccc3O[C@@H]2[C@H](CO)O1 ?
rRNA inh HTS: inactive; FGF22 binding: inactive

How did Cc1ccnc(Nc2nc(-c3sc(C)nc3C)cs2)c1 do in these assays?
ADAM17 inh: inactive; rRNA inh HTS: -34.5; FGF22 binding: inactive; ADAM10 inh: inactive; proKLK7 act: inactive

What do the screens show for `CCCn1nnnc1NCc1ccccc1OCc1ccc(F)cc1`?
ADAM17 inh: inactive; ADAM10 inh: inactive; proKLK7 act: inactive

Results for O=C(Nc1cccc(NC(=O)c2cccs2)c1)c1ccc(F)cc1 ?
ADAM17 inh: inactive; rRNA inh HTS: -28.1; FGF22 binding: inactive; ADAM10 inh: inactive; proKLK7 act: inactive

Results for CC(C)C#Cc1ccc2c(c1)O[C@H](CN(C)C(=O)C1CCC1)[C@H](C)CN([C@@H](C)CO)S2(=O)=O ?
rRNA inh HTS: inactive

How did O=C(COC(=O)c1ccco1)NCc1ccc2c(c1)OCO2 do in these assays?
ADAM17 inh: inactive; rRNA inh HTS: inactive; FGF22 binding: inactive; ADAM10 inh: inactive; proKLK7 act: inactive

What do the screens show for `COc1ccc(-c2cc(C(F)F)n3ncc(C(=O)Nc4cc(C)on4)c3n2)cc1`?
ADAM17 inh: inactive; rRNA inh HTS: inactive; FGF22 binding: 43.1; ADAM10 inh: inactive; proKLK7 act: inactive

How did C[C@@H]1CCCCO[C@H](CN(C)S(=O)(=O)c2cn(C)cn2)[C@@H](C)CN([C@@H](C)CO)C(=O)c2cc(NC(=O)Nc3ccc(C(F)(F)F)cc3)ccc2O1 do in these assays?
rRNA inh HTS: inactive; FGF22 binding: inactive

How did COCC(=O)Nc1ccc2c(c1)[C@H]1C[C@H](CC(=O)NC3CCCCC3)O[C@H](CO)[C@H]1O2 do in these assays?
rRNA inh HTS: inactive; FGF22 binding: inactive

Results for Cc1ccc(C)c(S(=O)(=O)Nc2ccccc2C(=O)Nc2ccc(S(=O)(=O)Nc3ncccn3)cc2)c1 ?
ADAM17 inh: inactive; rRNA inh HTS: -31; FGF22 binding: inactive; ADAM10 inh: inactive; proKLK7 act: inactive

How did CCOC(=O)C1(CC2CC2)CCN(Cc2cn[nH]c2-c2ccccc2)CC1 do in these assays?
ADAM17 inh: inactive; rRNA inh HTS: inactive; FGF22 binding: inactive; ADAM10 inh: inactive; proKLK7 act: inactive

How did CN(C)CCN(C(=O)c1ccc2c(c1)CCCC2)c1nc2c(F)cccc2s1 do in these assays?
ADAM17 inh: inactive; rRNA inh HTS: -18; FGF22 binding: inactive; ADAM10 inh: inactive; proKLK7 act: inactive

What do the screens show for `CN(C)C(=O)C[C@@H]1CC[C@@H]2[C@H](COC[C@H](O)CN2CC2CCCCC2)O1`?
rRNA inh HTS: inactive; FGF22 binding: inactive

What do the screens show for `C/C(=N\NC(=O)COc1ccccc1-c1ccccc1)c1ccc(O)cc1O`?
ADAM17 inh: inactive; rRNA inh HTS: inactive; FGF22 binding: inactive; ADAM10 inh: inactive; proKLK7 act: inactive

How did CC(=O)Nc1ccc(NC(=O)CSc2nnc(NC(=O)c3ccccc3F)s2)cc1 do in these assays?
ADAM17 inh: inactive; rRNA inh HTS: inactive; FGF22 binding: 1.9; ADAM10 inh: inactive; proKLK7 act: inactive

Results for COc1ccc(C2CC(c3ccccc3)=NN2S(=O)(=O)c2ccccc2)cc1 (centres undefined) ?
ADAM17 inh: inactive; rRNA inh HTS: inactive; FGF22 binding: inactive; ADAM10 inh: inactive; proKLK7 act: inactive

How did C[C@@H]1CN([C@@H](C)CO)C(=O)c2cc(NS(=O)(=O)c3ccc(Cl)cc3)ccc2O[C@H]1CN(C)C(=O)Nc1ccc(F)cc1 do in these assays?
rRNA inh HTS: inactive; FGF22 binding: inactive

How did CC(=O)c1cccc(NC(=S)NCCc2ccc(F)cc2)c1 do in these assays?
ADAM17 inh: inactive; rRNA inh HTS: inactive; FGF22 binding: 43.9; ADAM10 inh: inactive; proKLK7 act: inactive

What do the screens show for `CC(OC(=O)C1=COCCO1)C(=O)Nc1cc(S(=O)(=O)N2CCCCC2)ccc1Cl` (centres undefined)?
ADAM17 inh: inactive; rRNA inh HTS: inactive; FGF22 binding: 43.1; ADAM10 inh: inactive; proKLK7 act: inactive

How did Cc1cccc(-n2nc3c(c2NC(=O)c2ccco2)CSC3)c1C do in these assays?
ADAM17 inh: 9.1; ADAM10 inh: inactive; proKLK7 act: inactive

Results for C[C@@H]1CN([C@@H](C)CO)C(=O)c2cc(C#Cc3cccc(F)c3)cnc2O[C@H]1CN(C)Cc1ccccn1 ?
rRNA inh HTS: inactive; FGF22 binding: inactive

What do the screens show for `COc1ccc(C2c3ccsc3CCN2C(=O)C(C)(C)C)cc1` (centres undefined)?
ADAM17 inh: inactive; rRNA inh HTS: -46.6; FGF22 binding: inactive; ADAM10 inh: inactive; proKLK7 act: inactive

What do the screens show for `COc1cc(CNc2ncc(-c3ccc(Br)cc3)n2C)cc(OC)c1OC`?
ADAM17 inh: inactive; rRNA inh HTS: -19.5; FGF22 binding: inactive; ADAM10 inh: inactive; proKLK7 act: inactive

How did COc1ccc(C2c3c(ncn(CCCO)c3=N)Oc3ccc4ccccc4c32)cc1 (centres undefined) do in these assays?
ADAM17 inh: inactive; rRNA inh HTS: -47; FGF22 binding: inactive; ADAM10 inh: inactive; proKLK7 act: inactive

What do the screens show for `O=C(O)c1cc(-n2nnnc2SCc2ccccc2F)ccc1Cl`?
ADAM17 inh: inactive; rRNA inh HTS: inactive; FGF22 binding: 42.9; ADAM10 inh: inactive; proKLK7 act: inactive

Results for CCC(Sc1nc(-c2cccc(OC)c2)c(C#N)c(=O)[nH]1)C(=O)Nc1nnc(C(C)C)s1 (centres undefined) ?
ADAM17 inh: inactive; rRNA inh HTS: inactive; FGF22 binding: 2.1; ADAM10 inh: inactive; proKLK7 act: inactive

Results for COc1cc(/C=C2/SC(=S)N(CC(=O)NC(C)(C)C)C2=O)cc(OC)c1OC ?
ADAM17 inh: inactive; ADAM10 inh: inactive; proKLK7 act: inactive

How did Cc1noc(C)c1S(=O)(=O)Nc1ccc2c(c1)CC(=O)N([C@H](C)CO)C[C@H](C)[C@H](CN(C)S(C)(=O)=O)O2 do in these assays?
rRNA inh HTS: inactive; FGF22 binding: inactive
